Our source for the binding signal values is publication PMC7862700, “An all-to-all approach to the identification of sequence-specific readers for epigenetic DNA modifications on cytosine”.

Common to all, as to assay: DAPPL (digital affinity profiling via proximity ligation, sequencing); 10 mM Tris-HCl pH 7.5, 50 mM NaCl, 1 mM DTT, 4% glycerol, room temperature, 30 min; GST-TFs on glutathione beads, 16-mer random dsDNA library, 0.1% formaldehyde crosslink after washing; high values mean tight binding
For one assay, the target named is T1, FEV (Homo sapiens, UniProt Q99581 1-238).
T1 sequence: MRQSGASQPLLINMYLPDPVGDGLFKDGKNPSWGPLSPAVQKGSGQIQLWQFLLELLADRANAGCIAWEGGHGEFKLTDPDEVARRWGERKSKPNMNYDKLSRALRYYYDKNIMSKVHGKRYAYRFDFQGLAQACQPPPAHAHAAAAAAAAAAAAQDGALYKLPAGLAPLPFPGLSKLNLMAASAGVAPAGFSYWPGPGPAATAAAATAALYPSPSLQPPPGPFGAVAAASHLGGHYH
The note with it: protein: recombinant; tags: N-terminal GST; dsDNA, one strand shown. In a few lines:
(§1)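 Binding signal is defined as a hexamer's read frequency for one factor over its frequency for the tag-only sample. To obtain reads, GST-fused human transcription factors were expressed in yeast, captured on glutathione beads, barcoded with DNA and pooled with that sample. Pools met 200 nmole of a 16-mer random double-stranded DNA library in Tris/NaCl/DTT/glycerol buffer for 30 min at room temperature before washing, 0.1% formaldehyde crosslinking, proximity ligation (BsaI/T4 ligase, 1 h, 37 °C), PCR and Illumina NextSeq500 sequencing.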

A further assay addresses ETV5 (Homo sapiens, UniProt P41161 1-510). As to conditions: protein: recombinant; tags: N-terminal GST; dsDNA, one strand shown. In outline:
as §1

For another assay, the target named is HSF1 (Homo sapiens, UniProt Q00613 1-529). As to conditions: protein: recombinant; tags: N-terminal GST; chain copies: 3; dsDNA, one strand shown. In a few lines: as §1
The target in another assay is T2, SPIC (Homo sapiens, UniProt Q8N5J4 1-248).
T2 sequence: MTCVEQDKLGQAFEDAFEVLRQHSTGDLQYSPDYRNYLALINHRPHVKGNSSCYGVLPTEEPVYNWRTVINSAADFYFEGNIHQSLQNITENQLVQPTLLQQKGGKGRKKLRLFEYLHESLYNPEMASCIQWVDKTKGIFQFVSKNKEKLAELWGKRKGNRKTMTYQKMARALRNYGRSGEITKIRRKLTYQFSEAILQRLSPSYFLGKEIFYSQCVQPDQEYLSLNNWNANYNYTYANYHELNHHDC
The note with it: protein: recombinant; tags: N-terminal GST; dsDNA, one strand shown. In outline:
as §1

For another assay, the target named is ELF4 (Homo sapiens, UniProt Q99607 1-663). As to conditions: protein: recombinant; tags: N-terminal GST; dsDNA, one strand shown. In a few lines:
as §1

In a further assay the target is T3, ELK4 (Homo sapiens, UniProt P28324-2 1-405).
T3 sequence: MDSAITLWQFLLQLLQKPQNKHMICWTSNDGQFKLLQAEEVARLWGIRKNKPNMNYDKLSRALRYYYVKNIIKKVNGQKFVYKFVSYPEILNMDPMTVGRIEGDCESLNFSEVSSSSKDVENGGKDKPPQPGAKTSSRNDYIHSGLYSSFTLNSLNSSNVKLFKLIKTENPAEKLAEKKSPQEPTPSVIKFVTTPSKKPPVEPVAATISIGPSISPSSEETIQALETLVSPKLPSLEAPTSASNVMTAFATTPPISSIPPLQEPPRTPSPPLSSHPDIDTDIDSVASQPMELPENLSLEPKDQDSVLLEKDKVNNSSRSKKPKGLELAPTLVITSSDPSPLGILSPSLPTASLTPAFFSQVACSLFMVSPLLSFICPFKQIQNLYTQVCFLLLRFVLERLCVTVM
As to conditions: protein: recombinant; tags: N-terminal GST; dsDNA, one strand shown. In a few lines:
as §1

The target in a further assay is T4, ETV2 (Homo sapiens, UniProt O00321 1-342).
T4 sequence: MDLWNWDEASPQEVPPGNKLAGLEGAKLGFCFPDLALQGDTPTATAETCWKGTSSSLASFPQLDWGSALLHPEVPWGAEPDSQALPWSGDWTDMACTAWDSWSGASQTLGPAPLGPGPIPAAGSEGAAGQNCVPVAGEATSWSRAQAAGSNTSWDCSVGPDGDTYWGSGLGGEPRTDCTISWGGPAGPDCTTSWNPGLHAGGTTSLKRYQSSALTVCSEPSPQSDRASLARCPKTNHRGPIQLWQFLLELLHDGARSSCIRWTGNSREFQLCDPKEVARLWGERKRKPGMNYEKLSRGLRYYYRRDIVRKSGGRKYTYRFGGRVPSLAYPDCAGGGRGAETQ
The note with it: protein: recombinant; tags: N-terminal GST; dsDNA, one strand shown. In a few lines:
as §1

Another assay addresses T5, ELF3 (Homo sapiens, UniProt P78545 1-371).
T5 sequence: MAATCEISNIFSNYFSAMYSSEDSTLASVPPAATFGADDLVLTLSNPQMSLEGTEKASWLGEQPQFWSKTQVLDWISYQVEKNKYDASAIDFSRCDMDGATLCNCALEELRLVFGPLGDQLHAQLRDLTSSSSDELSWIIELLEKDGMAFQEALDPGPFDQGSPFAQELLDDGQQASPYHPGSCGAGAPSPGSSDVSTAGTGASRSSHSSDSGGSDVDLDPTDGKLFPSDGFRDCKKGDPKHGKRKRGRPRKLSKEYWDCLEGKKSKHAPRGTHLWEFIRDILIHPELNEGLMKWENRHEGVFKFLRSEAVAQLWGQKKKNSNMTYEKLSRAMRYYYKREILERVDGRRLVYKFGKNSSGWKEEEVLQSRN
As to conditions: protein: recombinant; tags: N-terminal GST; dsDNA, one strand shown. In a few lines:
as §1

A further assay deals with CRX (Homo sapiens, UniProt O43186 1-299). As to conditions: protein: recombinant; tags: N-terminal GST; dsDNA, one strand shown. In outline:
as §1

The target of another assay is ETV1 (Homo sapiens, UniProt P50549 1-477). As to conditions: protein: recombinant; tags: N-terminal GST; dsDNA, one strand shown. In outline:
as §1

The target in a further assay is T6, ERF (Homo sapiens, UniProt P50548 1-548).
T6 sequence: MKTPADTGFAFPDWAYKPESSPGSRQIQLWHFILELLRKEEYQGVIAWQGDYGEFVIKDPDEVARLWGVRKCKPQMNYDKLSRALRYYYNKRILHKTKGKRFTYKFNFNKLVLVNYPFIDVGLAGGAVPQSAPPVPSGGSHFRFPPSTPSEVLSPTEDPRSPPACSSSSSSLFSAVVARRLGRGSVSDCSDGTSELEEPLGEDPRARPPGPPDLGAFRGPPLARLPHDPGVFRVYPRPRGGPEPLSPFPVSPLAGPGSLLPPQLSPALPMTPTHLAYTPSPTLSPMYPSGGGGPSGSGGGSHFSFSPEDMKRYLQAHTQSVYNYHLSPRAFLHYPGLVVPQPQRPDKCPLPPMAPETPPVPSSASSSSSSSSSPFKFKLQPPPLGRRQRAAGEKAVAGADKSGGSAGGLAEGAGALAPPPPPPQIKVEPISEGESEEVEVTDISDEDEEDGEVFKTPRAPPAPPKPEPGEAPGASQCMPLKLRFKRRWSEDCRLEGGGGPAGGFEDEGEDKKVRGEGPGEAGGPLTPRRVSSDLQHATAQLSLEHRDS
As to conditions: protein: recombinant; tags: N-terminal GST; dsDNA, one strand shown. In a few lines: as §1

The target in the next assay is T7, ETV3L (Homo sapiens, UniProt Q6ZN32 1-361).
T7 sequence: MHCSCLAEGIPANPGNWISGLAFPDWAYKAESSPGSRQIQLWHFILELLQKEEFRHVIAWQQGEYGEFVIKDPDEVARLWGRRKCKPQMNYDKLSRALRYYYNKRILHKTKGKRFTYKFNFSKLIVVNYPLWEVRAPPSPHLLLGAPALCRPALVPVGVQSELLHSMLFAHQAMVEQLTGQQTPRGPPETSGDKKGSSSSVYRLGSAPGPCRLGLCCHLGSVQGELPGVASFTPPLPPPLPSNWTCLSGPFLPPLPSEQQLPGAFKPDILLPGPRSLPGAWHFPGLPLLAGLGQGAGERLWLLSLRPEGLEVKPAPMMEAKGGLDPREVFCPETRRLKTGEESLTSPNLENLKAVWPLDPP
The note with it: protein: recombinant; tags: N-terminal GST; dsDNA, one strand shown. In a few lines: as §1

The next assay concerns the target T8, ETS2 (Homo sapiens, UniProt P15036 1-469).
T8 sequence: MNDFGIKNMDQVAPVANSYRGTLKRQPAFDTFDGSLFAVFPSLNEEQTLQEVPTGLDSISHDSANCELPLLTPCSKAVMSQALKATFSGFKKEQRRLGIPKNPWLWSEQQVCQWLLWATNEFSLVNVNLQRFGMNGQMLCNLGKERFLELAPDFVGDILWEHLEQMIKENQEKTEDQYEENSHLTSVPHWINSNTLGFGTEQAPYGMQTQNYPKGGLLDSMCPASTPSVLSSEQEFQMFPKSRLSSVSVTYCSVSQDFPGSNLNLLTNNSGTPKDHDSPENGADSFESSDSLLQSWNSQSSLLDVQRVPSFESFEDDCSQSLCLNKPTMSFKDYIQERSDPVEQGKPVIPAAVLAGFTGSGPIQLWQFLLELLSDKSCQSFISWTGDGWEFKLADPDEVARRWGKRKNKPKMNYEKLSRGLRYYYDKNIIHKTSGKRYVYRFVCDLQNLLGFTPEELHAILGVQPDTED
The note with it: protein: recombinant; tags: N-terminal GST; dsDNA, one strand shown. In outline:
as §1

The next assay addresses T9, SPDEF (Homo sapiens, UniProt O95238 1-335).
T9 sequence: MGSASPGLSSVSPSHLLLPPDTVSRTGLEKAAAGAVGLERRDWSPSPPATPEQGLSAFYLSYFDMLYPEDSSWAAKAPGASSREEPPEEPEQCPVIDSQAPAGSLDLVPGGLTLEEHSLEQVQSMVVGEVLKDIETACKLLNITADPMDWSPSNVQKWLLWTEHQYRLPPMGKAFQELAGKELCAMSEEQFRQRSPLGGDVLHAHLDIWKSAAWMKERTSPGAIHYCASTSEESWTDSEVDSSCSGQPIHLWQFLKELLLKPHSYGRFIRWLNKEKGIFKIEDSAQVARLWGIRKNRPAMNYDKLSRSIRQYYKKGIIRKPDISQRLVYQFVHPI
As to conditions: protein: recombinant; tags: N-terminal GST; dsDNA, one strand shown. In a few lines:
as §1

In a further assay the target is T10, ETV7 (Homo sapiens, UniProt Q9Y603 1-341).
T10 sequence: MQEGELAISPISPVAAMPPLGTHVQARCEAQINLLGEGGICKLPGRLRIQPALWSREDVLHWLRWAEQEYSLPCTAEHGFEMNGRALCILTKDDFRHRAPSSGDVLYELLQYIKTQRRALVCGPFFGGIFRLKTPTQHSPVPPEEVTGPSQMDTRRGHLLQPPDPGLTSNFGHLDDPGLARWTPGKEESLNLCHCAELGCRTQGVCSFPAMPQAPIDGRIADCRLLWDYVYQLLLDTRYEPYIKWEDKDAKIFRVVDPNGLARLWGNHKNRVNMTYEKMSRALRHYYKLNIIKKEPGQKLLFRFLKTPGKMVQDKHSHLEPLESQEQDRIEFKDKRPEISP
The note with it: protein: recombinant; tags: N-terminal GST; dsDNA, one strand shown. In a few lines: as §1

In a further assay the target is T11, ELF5 (Homo sapiens, UniProt Q9UKW6-2 1-255).
T11 sequence: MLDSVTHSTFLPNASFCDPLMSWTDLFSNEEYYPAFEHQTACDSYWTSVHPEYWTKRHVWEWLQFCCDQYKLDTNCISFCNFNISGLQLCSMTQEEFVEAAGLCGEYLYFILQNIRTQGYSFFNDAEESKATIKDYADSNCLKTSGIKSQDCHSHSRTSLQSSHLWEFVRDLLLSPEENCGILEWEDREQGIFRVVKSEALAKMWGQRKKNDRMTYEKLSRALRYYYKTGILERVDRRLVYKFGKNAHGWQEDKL
The note with it: protein: recombinant; tags: N-terminal GST; dsDNA, one strand shown. In a few lines: as §1

The next assay deals with T12, ETV3 (Homo sapiens, UniProt P41162-2 1-143).
T12 sequence: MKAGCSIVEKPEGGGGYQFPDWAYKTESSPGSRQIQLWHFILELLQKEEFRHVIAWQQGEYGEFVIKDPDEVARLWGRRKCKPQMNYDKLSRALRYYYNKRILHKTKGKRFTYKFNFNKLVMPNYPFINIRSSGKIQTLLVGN
The note with it: protein: recombinant; tags: N-terminal GST; dsDNA, one strand shown. In outline:
as §1

A further assay has as its target ETV6 (Homo sapiens, UniProt P41212 1-452). The note with it: protein: recombinant; tags: N-terminal GST; dsDNA, one strand shown. In a few lines: as §1

Chain of CRX (O43186 whole entry): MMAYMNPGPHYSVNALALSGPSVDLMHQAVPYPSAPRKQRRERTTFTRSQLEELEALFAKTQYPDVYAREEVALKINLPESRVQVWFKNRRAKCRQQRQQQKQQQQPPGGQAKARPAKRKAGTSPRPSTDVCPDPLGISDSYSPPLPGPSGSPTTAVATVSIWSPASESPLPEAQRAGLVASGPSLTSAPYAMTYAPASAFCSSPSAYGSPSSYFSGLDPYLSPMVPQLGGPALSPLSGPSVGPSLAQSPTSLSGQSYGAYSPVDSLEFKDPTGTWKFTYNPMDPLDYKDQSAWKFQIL
Chain of ETV5 (P41161 whole entry): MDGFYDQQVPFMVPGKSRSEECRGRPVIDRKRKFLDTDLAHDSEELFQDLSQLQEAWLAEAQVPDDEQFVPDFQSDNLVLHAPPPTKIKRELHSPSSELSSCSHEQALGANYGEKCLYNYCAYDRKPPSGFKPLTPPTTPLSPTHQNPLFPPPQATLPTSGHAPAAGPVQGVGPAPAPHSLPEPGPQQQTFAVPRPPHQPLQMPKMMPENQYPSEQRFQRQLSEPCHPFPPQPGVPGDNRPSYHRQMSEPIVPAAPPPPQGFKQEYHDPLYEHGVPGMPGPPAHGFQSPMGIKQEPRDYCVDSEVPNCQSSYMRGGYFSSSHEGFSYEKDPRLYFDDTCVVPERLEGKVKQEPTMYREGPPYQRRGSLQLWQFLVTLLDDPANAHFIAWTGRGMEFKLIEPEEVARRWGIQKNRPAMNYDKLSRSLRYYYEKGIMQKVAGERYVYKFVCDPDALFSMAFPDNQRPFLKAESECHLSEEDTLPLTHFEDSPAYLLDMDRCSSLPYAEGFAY
Chain of ELF4 (Q99607 whole entry): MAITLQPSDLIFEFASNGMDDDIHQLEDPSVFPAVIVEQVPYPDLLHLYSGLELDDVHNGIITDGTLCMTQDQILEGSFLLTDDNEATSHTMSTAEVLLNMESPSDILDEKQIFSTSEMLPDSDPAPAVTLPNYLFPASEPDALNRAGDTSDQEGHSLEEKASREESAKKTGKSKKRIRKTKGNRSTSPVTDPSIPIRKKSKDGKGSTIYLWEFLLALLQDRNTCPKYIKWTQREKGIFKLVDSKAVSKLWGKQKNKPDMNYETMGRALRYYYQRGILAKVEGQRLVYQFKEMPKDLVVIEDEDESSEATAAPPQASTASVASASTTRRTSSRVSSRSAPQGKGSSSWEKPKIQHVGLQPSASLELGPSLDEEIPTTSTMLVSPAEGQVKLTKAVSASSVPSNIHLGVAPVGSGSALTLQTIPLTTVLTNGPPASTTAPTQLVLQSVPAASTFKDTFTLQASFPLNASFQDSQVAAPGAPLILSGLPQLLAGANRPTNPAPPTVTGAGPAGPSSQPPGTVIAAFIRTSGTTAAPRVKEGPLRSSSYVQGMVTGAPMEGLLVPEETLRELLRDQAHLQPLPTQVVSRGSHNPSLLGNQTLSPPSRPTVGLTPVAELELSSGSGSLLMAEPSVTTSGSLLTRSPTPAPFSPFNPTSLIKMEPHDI
Chain of HSF1 (Q00613 whole entry): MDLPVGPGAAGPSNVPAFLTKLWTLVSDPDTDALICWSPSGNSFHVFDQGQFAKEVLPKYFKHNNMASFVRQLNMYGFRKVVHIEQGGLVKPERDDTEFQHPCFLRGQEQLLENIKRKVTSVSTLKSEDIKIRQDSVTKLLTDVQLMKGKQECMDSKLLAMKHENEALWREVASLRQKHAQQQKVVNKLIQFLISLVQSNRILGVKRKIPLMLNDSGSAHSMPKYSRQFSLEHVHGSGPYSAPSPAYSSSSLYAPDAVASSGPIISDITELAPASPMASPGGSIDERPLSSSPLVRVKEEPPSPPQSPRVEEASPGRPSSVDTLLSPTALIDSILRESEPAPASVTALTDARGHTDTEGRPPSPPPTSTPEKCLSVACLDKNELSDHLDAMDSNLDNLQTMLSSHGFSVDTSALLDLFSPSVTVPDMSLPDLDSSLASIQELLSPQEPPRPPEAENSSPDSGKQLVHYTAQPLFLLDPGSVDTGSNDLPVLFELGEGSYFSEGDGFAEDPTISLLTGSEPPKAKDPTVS
Chain of ETV1 (P50549 whole entry): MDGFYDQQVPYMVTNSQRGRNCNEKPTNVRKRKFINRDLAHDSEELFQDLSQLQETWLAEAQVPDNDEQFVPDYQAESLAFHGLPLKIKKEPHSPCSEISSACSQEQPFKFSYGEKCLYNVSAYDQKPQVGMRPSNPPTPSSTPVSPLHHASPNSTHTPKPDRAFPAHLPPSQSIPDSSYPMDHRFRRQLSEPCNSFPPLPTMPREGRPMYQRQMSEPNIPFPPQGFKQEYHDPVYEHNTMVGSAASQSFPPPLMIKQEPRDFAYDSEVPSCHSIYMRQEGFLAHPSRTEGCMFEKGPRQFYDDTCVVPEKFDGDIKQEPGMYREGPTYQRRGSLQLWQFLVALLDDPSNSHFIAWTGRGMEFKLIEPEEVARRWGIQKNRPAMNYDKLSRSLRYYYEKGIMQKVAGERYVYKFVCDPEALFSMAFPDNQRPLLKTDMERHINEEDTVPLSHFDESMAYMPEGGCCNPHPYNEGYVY
Chain of ETV6 (P41212 whole entry): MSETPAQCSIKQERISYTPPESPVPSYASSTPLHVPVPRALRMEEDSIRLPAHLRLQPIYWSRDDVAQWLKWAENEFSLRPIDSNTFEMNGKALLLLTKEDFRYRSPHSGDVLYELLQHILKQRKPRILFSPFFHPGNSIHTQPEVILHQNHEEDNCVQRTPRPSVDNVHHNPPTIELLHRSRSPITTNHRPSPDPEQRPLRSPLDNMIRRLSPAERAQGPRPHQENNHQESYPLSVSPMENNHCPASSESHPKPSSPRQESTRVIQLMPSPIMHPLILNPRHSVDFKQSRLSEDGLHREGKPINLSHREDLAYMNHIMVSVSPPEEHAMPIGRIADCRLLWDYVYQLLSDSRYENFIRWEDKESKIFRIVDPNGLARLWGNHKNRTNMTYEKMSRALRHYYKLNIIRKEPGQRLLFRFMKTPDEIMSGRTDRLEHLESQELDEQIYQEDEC

For the sequence CAAGAT, the binding signal in the assay with FEV is 1.02 fold enrichment (6-mer frequency, TF over GST control); in the assay with ETV5, 1.1 fold enrichment (6-mer frequency, TF over GST control); in the assay with HSF1 it was 1.18 fold enrichment (6-mer frequency, TF over GST control); with SPIC, 1.14 fold enrichment (6-mer frequency, TF over GST control); with ELF4 it was 1.18 fold enrichment (6-mer frequency, TF over GST control); with ELK4, 1.11 fold enrichment (6-mer frequency, TF over GST control). In addition, the binding signal was 1.09 fold enrichment (6-mer frequency, TF over GST control) in the assay with ETV2; 1.06 fold enrichment (6-mer frequency, TF over GST control) in the assay with ELF3; 1.23 fold enrichment (6-mer frequency, TF over GST control) with CRX; 1.06 fold enrichment (6-mer frequency, TF over GST control) with ETV1; 1.06 fold enrichment (6-mer frequency, TF over GST control) with ERF; 1.13 fold enrichment (6-mer frequency, TF over GST control) with ETV3L. For the same sequence, the binding signal with ETS2 is 1.06 fold enrichment (6-mer frequency, TF over GST control); with SPDEF, 1.26 fold enrichment (6-mer frequency, TF over GST control); in the assay with ETV7, 1.02 fold enrichment (6-mer frequency, TF over GST control); with ELF5, 1.01 fold enrichment (6-mer frequency, TF over GST control); in the assay with ETV3, 1.08 fold enrichment (6-mer frequency, TF over GST control); in the assay with ETV6, 1.01 fold enrichment (6-mer frequency, TF over GST control).
